Measured values: PubChem BioAssay (NCATS)
Calls of active or inactive are those of the source. Calls follow the shape of the dose curve; as a rule, active = well fitted curve in the direction sought with a large enough effect; inconclusive = small, poorly fitted or top-dose-only effect, or another doubt; inactive = no such curve, though single readings can be large or run the other way. Numbered stars: 1 amine (or outer) side, 2 acyl side, 3 side chain; on linkers, the order of the positions; unused ones are H or OH. Bridge positions count the residues as written; N and C are the ends. Square brackets hold non-standard residues; d marks the D form. Peptide text beside a SMILES is read from it. I, II: the chains in the order shown. Actinocin(9to1) = Cc1c2oc3c(C)ccc(C(=O)[*:1])c3nc-2c(C(=O)[*:2])c(N)c1=O; NMeV = CN[C@H](C(=O)O)C(C)C; Sar = CNCC(=O)O

Assay: Cellular Toxicity (caspase-3) HUV-EC-C (AID 656)
Conditions: HUV-EC-C cells, caspase-3 activation (apoptosis), vehicle = 0, 100 µM tamoxifen = 100%; series mostly up to 92.2 µM
Text: NIH Chemical Genomics Center [NCGC]
NIH Molecular Libraries Screening Centers Network [MLSCN]
National Institutes of Environmental Health Sciences [NIEHS]
National Toxicology Program [NTP]
We have developed a 1536-well cell-based assay for quantitative high throughput screening (qHTS) against a number of cell lines to determine in vitro caspase 3/7 of small molecules. This particular assay uses the HUV-EC-C cell line which is derived from normal human vascular endothelial cells.
NCGC Assay Protocol Summary:
The Caspase-Glo 3/7 assay (Promega) is a homogeneous method to measure caspase-3 and caspase-7 activities in cultured cells. The quantitation of caspase 3/7 activity is based on the cleavage of a peptide-aminoluciferin substrate. After caspase cleaves the substrate the free aminoluciferin is liberated and serves as the substrate of luciferase, which generates the light. The luminescent signal is proportional to amount of caspase 3/7 activity present.
Using the Caspase-Glo 3/7 assay, the amount of caspase 3/7 activity was measured in the HUV-EC-C cell line with complete culture medium following compound treatment for 16 hours. The assay was performed in opaque white 1536-well plates. In the screen, tamoxifen and doxorubicin were used as positive controls. Library compounds were measured for their ability to cause the activation of caspase 3/7 in the cell line, as reflected by an increase in luminescence signal, in a concentration-dependent manner. Data were normalized to the controls for basal activity (DMSO only) and 100% stimulation (100 uM tamoxifen). AC50 values were determined from concentration-response data modeled with the standard Hill equation.
qHTS protocol for caspase 3/7 assay in HUV-EC-C cell line
[Step] [Parameter] [Value] [Description]
1. Reagent; 5 uL; 1000 HUV-EC-C cells/well
2. Time; 5 hr; 37 °C incubation
4. Controls; 23 nL; Tamoxifen 0.23 uM to 100 uM & doxorubicin 7.0 pM to 100 uM
5. Time; 16 hr; 37 °C incubation
6. Reagent; 5 uL; Caspase-Glo 3/7 reagent
7. Time; 20 min; Room Temperature
8. Detection; Luminescence; Viewlux plate reader
Keywords: caspase 3/7, apoptosis, HUV-EC-C cell line, luminescence, NTPHTS, NTPHTS_NCGC, NIEHS, EPA, DSSTox, MLSMR, MLSCN, NIH Roadmap, qHTS, NCGC

| Structure (SMILES) | outcome |
| --- | --- |
| COC1=CC(=O)C[C@@H](C)[C@]12Oc1c(Cl)c(OC)cc(OC)c1C2=O | inactive |
| CN(C)/N=N/c1nc[nH]c1C(N)=O | inactive |
| CC(=O)Oc1ccc(C(c2ccc(OC(C)=O)cc2)c2ccccn2)cc1 | inactive |
| C=C(CC)C(=O)c1ccc(OCC(=O)O)c(Cl)c1Cl | inactive |
| Oc1c(Cl)cc(Cl)cc1Sc1cc(Cl)cc(Cl)c1O | inactive |
| COc1cccc2c1C(=O)c1c(O)c3c(c(O)c1C2=O)C[C@@](O)(C(=O)CO)C[C@@H]3O[C@H]1C[C@H](N)[C@H](O)[C@H](C)O1 | inactive |
| Nc1ccc(C(=O)O)cc1 | inactive |
| Oc1ccc(O)cc1 | inactive |
| C[C@]12CC[C@@H]3c4ccc(O)cc4CC[C@H]3[C@@H]1CC[C@@H]2O | inactive |
| O=C1OC(c2ccc(O)cc2)(c2ccc(O)cc2)c2ccccc21 | inactive |
| COc1cccc2c1C(=O)c1c(O)c3c(c(O)c1C2=O)C[C@@](O)(C(C)=O)C[C@@H]3O[C@H]1C[C@H](N)[C@H](O)[C@H](C)O1 | inactive |
| C=CCc1ccc(O)c(OC)c1 | inactive |
| NC(=NCCCCCCN=C(N)/N=C(\N)Nc1ccc(Cl)cc1)/N=C(\N)Nc1ccc(Cl)cc1 | inactive |
| Oc1ccc(Cl)cc1Sc1cc(Cl)ccc1O | inactive |
| CC(=O)O[C@]1(C(C)=O)CC[C@H]2[C@@H]3C[C@H](C)C4=CC(=O)CC[C@]4(C)[C@H]3CC[C@@]21C | inactive |
| CCCCCCc1ccc(O)cc1O | inactive |
| Cc1c2oc3c(C)ccc(C(=O)N[C@@H]4C(=O)N[C@H](C(C)C)C(=O)N5CCC[C@H]5C(=O)N(C)CC(=O)N(C)[C@@H](C(C)C)C(=O)O[C@@H]4C)c3nc-2c(C(=O)N[C@@H]2C(=O)N[C@H](C(C)C)C(=O)N3CCC[C@H]3C(=O)N(C)CC(=O)N(C)[C@@H](C(C)C)C(=O)O[C@@H]2C)c(N)c1=O (I: T[dV]P[Sar][NMeV] / II: T[dV]P[Sar][NMeV]; ester I:1-I:C, II:1-II:C; linker I:N-II:N via Actinocin(9to1)) | inactive |
| Oc1c(I)cc(Cl)c2cccnc12 | inactive |
| O=C(O)CCCCC(=O)O | inactive |
| CC/C(=C(/CC)c1ccc(O)cc1)c1ccc(O)cc1 | inactive |
| CC(O)C(=O)O (configuration not stated) | inactive |
| O=c1ccc2ccccc2o1 | inactive |
